Among the data in PubChem BioAssay (NCI) are growth values, retold here.

Among the test systems are SK-MEL-2 melanoma; EKVX NSCLC; SN12C renal; UO-31 renal; TK-10 renal; ACHN renal; CAKI-1 renal; A498 renal; CCRF-CEM leukemia; MOLT-4 leukemia; RPMI-8226 leukemia; OVCAR-8 ovarian; OVCAR-5 ovarian; OVCAR-4 ovarian; SK-OV-3 ovarian; IGROV1 ovarian; HS 578T breast; NCI/ADR-RES ovarian; OVCAR-3 ovarian.
Holding throughout (experiment): NCI-60 one-dose screen, 48 h (100 = growth as untreated, 0 = no growth, -100 = all killed)
Conditions in all cases: 10 µM unless noted

The structures appear in SMILES notation. This is part of a sample that, as a whole, favours compounds with a hit. Of some 83,000 tested, about 20% had one in any assay.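 Plates (96-well) were seeded with cells, treated with compound at one concentration, and incubated for 48 hours before percent growth was determined.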 Unmarked numbers belong to inactive results. Activity calls are given as the source filed them. Rule for the calls: active = growth percent below 10; inactive = the rest.

On to `Cc1cccc(OCC(O)CN2CCN(c3ccc(Cl)cc3)CC2)c1` (stereo unspecified), for which the growth is 110% in the assay on SK-MEL-2 melanoma; 115% with EKVX NSCLC; 100% in the assay with SN12C renal; 82.4% in the assay with UO-31 renal; 106% in the assay on TK-10 renal; 108% in the assay with ACHN renal. For the same molecule, the growth with CAKI-1 renal is 93.1%; in the assay with A498 renal, 100%; with CCRF-CEM leukemia, 89%; in the assay on MOLT-4 leukemia, 97.1%; in the assay on RPMI-8226 leukemia, 103%; in the assay on OVCAR-8 ovarian, 94.9%. Also, the growth is 103% with OVCAR-5 ovarian; 106% with OVCAR-4 ovarian; 115% in the assay on SK-OV-3 ovarian; 124% in the assay with IGROV1 ovarian; 107% with HS 578T breast; 102% with NCI/ADR-RES ovarian.
In the case of `C[C@]12CC[C@@H]3c4cc(OC(F)F)c(OS(N)(=O)=O)cc4CC[C@H]3[C@@H]1CC[C@@H]2O`, the growth was 46.3% in the assay on SK-MEL-2 melanoma; 40.2% in the assay with EKVX NSCLC; 32.6% in the assay on SN12C renal; 40.1% in the assay with UO-31 renal; 94.2% with TK-10 renal; 44.9% in the assay on ACHN renal. Moreover, the growth was 41.4% in the assay on CAKI-1 renal; -8.42% (active) with A498 renal; 16.5% in the assay with CCRF-CEM leukemia; 18.7% in the assay with MOLT-4 leukemia; 17.8% in the assay with RPMI-8226 leukemia; 35.3% with OVCAR-8 ovarian. The growth in the assay on OVCAR-5 ovarian was 49.3%; in the assay on OVCAR-4 ovarian, 63.2%; in the assay with SK-OV-3 ovarian, 40.8%; with IGROV1 ovarian, 34.5%; with HS 578T breast, 27.8%; in the assay with NCI/ADR-RES ovarian, -1.45% (active).
Take `CCN1C(=O)N(CC)C2Nn3c(s/c(=C4\C(=O)Nc5ccccc54)c3=O)=NC21` (stereo unspecified): the growth is 61.2% in the assay with SK-MEL-2 melanoma; 83.2% in the assay with EKVX NSCLC; 49.8% with SN12C renal; 54.8% with UO-31 renal; 13.7% with TK-10 renal; 53.7% in the assay with ACHN renal. Besides, the growth was 37.9% in the assay with CAKI-1 renal; -2.29% (active) in the assay on A498 renal; 35.9% in the assay on CCRF-CEM leukemia; 59% with MOLT-4 leukemia; 53.2% with RPMI-8226 leukemia; 43.6% in the assay on OVCAR-8 ovarian. In addition, the growth with OVCAR-5 ovarian was 66.4%; with OVCAR-4 ovarian, 54.9%; in the assay on SK-OV-3 ovarian, 75.8%; in the assay on IGROV1 ovarian, 52.3%; in the assay with OVCAR-3 ovarian it was 10.5%; in the assay with HS 578T breast, 34.7%. Besides, the growth with NCI/ADR-RES ovarian was 73%.
For `COc1nc2ccc(C)cc2cc1-c1nc2c(cnn2-c2ccc(Br)cc2)c(=O)[nH]1`, the growth in the assay with SK-MEL-2 melanoma is 48.2%; in the assay on EKVX NSCLC, 53.5%; in the assay on SN12C renal, 48.5%; with UO-31 renal it was 45.7%; with TK-10 renal it was 77.3%; in the assay with ACHN renal, 37.6%. Moreover, the growth in the assay on CAKI-1 renal is 48.1%; in the assay on A498 renal, 7.08% (active); in the assay with CCRF-CEM leukemia it was 17.9%; with MOLT-4 leukemia, 58.9%; in the assay with RPMI-8226 leukemia, 33.2%; in the assay with OVCAR-8 ovarian, 40.7%. The growth in the assay on OVCAR-5 ovarian is 73.2%; with OVCAR-4 ovarian, 58%; in the assay on SK-OV-3 ovarian it was 43.3%; in the assay with IGROV1 ovarian it was 38.4%; with OVCAR-3 ovarian, -17% (active); with HS 578T breast, 34.3%. Also, the growth in the assay with NCI/ADR-RES ovarian is 14.2%.
With `CN1CCN(c2ccc(-c3cc4c(Nc5ccc(F)c(Cl)c5)ncnn4c3)cc2)CC1`, the growth in the assay on SK-MEL-2 melanoma was 103%; in the assay with EKVX NSCLC it was 83.5%; with SN12C renal it was 70.1%; in the assay with UO-31 renal it was 82.7%; in the assay with TK-10 renal, 73.6%; with ACHN renal it was 44%. Moreover, the growth in the assay on CAKI-1 renal is 66.8%; with A498 renal, 61.9%; in the assay with CCRF-CEM leukemia it was 28.9%; in the assay on MOLT-4 leukemia, 34.2%; in the assay with RPMI-8226 leukemia, 13.1%; with OVCAR-8 ovarian, 70.4%. The growth in the assay with OVCAR-5 ovarian was 95.2%; in the assay with OVCAR-4 ovarian, 71.2%; in the assay on SK-OV-3 ovarian, 92.7%; in the assay with IGROV1 ovarian, 49.5%; in the assay with HS 578T breast, 75.2%; in the assay with NCI/ADR-RES ovarian it was 72.5%.
On to `COc1ccc2c(c1)c(-c1nn3cc(-c4cccs4)nc3s1)cn2C`, for which the growth is 91.5% in the assay on SK-MEL-2 melanoma; 66.2% in the assay on EKVX NSCLC; 79.3% in the assay with SN12C renal; 39.3% with UO-31 renal; 73.3% in the assay on TK-10 renal; 69.9% in the assay on ACHN renal. The growth was 55.3% in the assay with CAKI-1 renal; 50.3% in the assay with A498 renal; 67% with CCRF-CEM leukemia; 45.7% in the assay on MOLT-4 leukemia; 68.8% in the assay with RPMI-8226 leukemia; 85.3% with OVCAR-8 ovarian. For the same molecule, the growth in the assay on OVCAR-5 ovarian is 66.5%; with OVCAR-4 ovarian, 70.6%; in the assay on SK-OV-3 ovarian, 84.8%; with IGROV1 ovarian it was 52.9%; in the assay with HS 578T breast it was 45.1%; in the assay with NCI/ADR-RES ovarian, 80.3%.
Turning to `O=[N+]([O-])c1ccc(Cl)c(-c2cc(CCCCO)on2)c1`, the growth was 118% with SK-MEL-2 melanoma; 103% in the assay with EKVX NSCLC; 94.5% with SN12C renal; 86% in the assay with UO-31 renal; 119% in the assay with TK-10 renal; 101% in the assay with ACHN renal. Further, the growth is 87.2% with CAKI-1 renal; 87.1% in the assay with A498 renal; 108% in the assay with CCRF-CEM leukemia; 109% in the assay with MOLT-4 leukemia; 105% in the assay with RPMI-8226 leukemia; 105% in the assay with OVCAR-8 ovarian. The growth with OVCAR-5 ovarian was 101%; with OVCAR-4 ovarian, 97.4%; in the assay with SK-OV-3 ovarian, 113%; with IGROV1 ovarian it was 105%; in the assay with OVCAR-3 ovarian it was 111%; in the assay on HS 578T breast, 99.7%. Moreover, the growth in the assay on NCI/ADR-RES ovarian was 101%.
With `NC[C@@H]1O[C@H](O[C@@H]2[C@@H](CO)OC(O[C@@H]3[C@@H](O)[C@H](N)C[C@H](N)[C@H]3OC3O[C@H](CN)[C@@H](O)[C@H](O)[C@H]3N)[C@@H]2O)[C@H](N)[C@@H](O)[C@@H]1O` (stereo partly specified), the growth in the assay on SK-MEL-2 melanoma is 125%; in the assay with EKVX NSCLC it was 98.4%; in the assay on SN12C renal, 117%; with UO-31 renal, 109%; in the assay with TK-10 renal it was 120%; in the assay on ACHN renal, 105%. Further, the growth was 99.5% in the assay with CAKI-1 renal; 108% in the assay with A498 renal; 97.5% in the assay with CCRF-CEM leukemia; 112% in the assay with MOLT-4 leukemia; 104% in the assay with RPMI-8226 leukemia; 98% in the assay with OVCAR-8 ovarian. For the same molecule, the growth is 104% in the assay with OVCAR-5 ovarian; 107% in the assay on OVCAR-4 ovarian; 119% in the assay on SK-OV-3 ovarian; 110% in the assay with IGROV1 ovarian; 111% in the assay with HS 578T breast; 105% with NCI/ADR-RES ovarian.
On to `CNc1nc2c(s1)C(c1cccc(F)c1)CC(=O)N2` (stereo unspecified), for which the growth with SK-MEL-2 melanoma was 100%; in the assay on EKVX NSCLC it was 103%; with SN12C renal, 95.2%; with UO-31 renal it was 84.6%; in the assay on TK-10 renal, 105%; in the assay with ACHN renal it was 88.4%. The growth was 87.6% with CAKI-1 renal; 69% in the assay on A498 renal; 104% in the assay with CCRF-CEM leukemia; 103% in the assay with MOLT-4 leukemia; 106% with RPMI-8226 leukemia; 102% in the assay on OVCAR-8 ovarian. For the same molecule, the growth in the assay with OVCAR-5 ovarian was 97.1%; in the assay with OVCAR-4 ovarian, 107%; with SK-OV-3 ovarian, 100%; in the assay with IGROV1 ovarian, 107%; with OVCAR-3 ovarian, 99.1%; in the assay on HS 578T breast it was 94.3%. The growth with NCI/ADR-RES ovarian was 103%.
